Our source for the Potency and outcome values is PubChem BioAssay (Tox21).

Assay [1] is described as follows: qHTS assay to identify small molecule antagonists of the glucocorticoid receptor (GR) signaling pathway - cell viability counter screen (AID 720693; note: nearly all actives have a fitted effect of over 55% in size). (In qHTS, concentration-response curves come from the screen itself.)
Assay [2] is described as follows: qHTS assay for identifying genotoxic compounds that show differential cytotoxicity against isogenic chicken DT40 cell lines with known DNA damage response pathways - wild type cell line (AID 743012). Note: nearly all actives have a fitted effect of over 60% in size. Note: potency is the fitted concentration of half-maximal effect. An outline of the steps:
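Luminescent ATP viability signal (CellTiter-Glo, 30 min RT) recorded after wild type DT40 cells were incubated with compounds for 40 h at 37 C/5% CO2.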

A short description of assay [3]: qHTS assay for identifying genotoxic compounds that show differential cytotoxicity against isogenic chicken DT40 cell lines with known DNA damage response pathways - Rev3 mutant cell line (AID 743014). Note: nearly all actives have a fitted effect of over 55% in size. Note: potency is the fitted concentration of half-maximal effect.
Assay [4] can be described thus: qHTS assay for identifying genotoxic compounds that show differential cytotoxicity against isogenic chicken DT40 cell lines with known DNA damage response pathways - Rad54/Ku70 mutant cell line (AID 743015). Note: nearly all actives have a fitted effect of over 60% in size. Note: potency is the fitted concentration of half-maximal effect.
Assay [5] can be described thus: qHTS assay to identify small molecule antagonists of the androgen receptor (AR) signaling pathway - cell viability counter screen (AID 743033; note: nearly all actives have a fitted effect of over 45% in size).
The nature of assay [6]: qHTS assay to identify small molecule antagonists of the androgen receptor (AR) signaling pathway using the MDA cell line - cell viability counter screen (AID 743041; note: nearly all actives have a fitted effect of over 45% in size). An outline of the steps: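 In this qHTS counter assay, fluorescence intensity after CellTiter-Fluor addition indicated viability of MDA-kb2 AR-luc cells given compounds and R1881 for 16 h at 37C.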
Assay [7] can be described thus: qHTS assay to identify small molecule antagonists of the thyroid receptor (TR) signaling pathway - cell viability counter screen (AID 743064). Note: nearly all actives have a fitted effect of over 50% in size. Note: potency is the fitted concentration of half-maximal effect. An outline of the steps:
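CellTiter-Fluor readout, 30 min at 37 °C/5% CO2, following 23.5 h incubation of GH3.TRE-Luc cells with test compound and 1 nM T3 (final).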

A short description of assay [8]: qHTS assay to identify small molecule antagonists of the thyroid receptor (TR) signaling pathway (AID 743065). Note: nearly all actives have a fitted effect of over 55% in size. Note: potency is the fitted concentration of half-maximal effect. The procedure, abridged:
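GH3.TRE-Luc rat pituitary cells carrying two TR response elements driving luciferase were plated for 4 h, given compound plus 1 nM T3 (final), and incubated 23.5 h at 37 C. ONE-Glo luminescence measured reporter inhibition; CellTiter-Fluor fluorescence tracked cytotoxicity.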

Assay [9] concerns thyroid hormone receptor (rat, GH3 cells). Description: qHTS assay to identify small molecule agonists of the thyroid receptor (TR) signaling pathway (AID 743066; calls by dose curve; note: potency is the fitted concentration of half-maximal effect).
Assay [10] deals with Estrogen receptor (Homo sapiens) (UniProt P03372). Description: qHTS assay to identify small molecule antagonists of the estrogen receptor alpha (ER-alpha) signaling pathway (AID 743069; active = well fitted curve in the direction sought with a large enough effect in the signal ratio in the repeat runs, not every such curve was filed as active; the % refers to the signal ratio). An outline of the steps: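 A 17beta-estradiol challenge was applied right after compound transfer to ER-alpha-UAS-bla HEK293 cells previously kept in charcoal-stripped serum. Plates stood 18 hr at 37C and 5% CO2; fluorescence was read following 2 hr FRET substrate loading at room temperature.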

The nature of assay [11]: qHTS assay to identify small molecule antagonists of the estrogen receptor alpha (ER-alpha) signaling pathway - cell viability counter screen (AID 743074; calls by dose curve;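 note: HEK293 cells carrying ER-alpha-UAS-bla reporter stimulated with 17beta-estradiol; nearly all actives have a fitted effect of over 45% in size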).
Assay [12] addresses Estrogen receptor (Homo sapiens) (UniProt P03372). Description: qHTS assay to identify small molecule agonists of the estrogen receptor alpha (ER-alpha) signaling pathway (AID 743075; calls by dose curve;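 note: HEK293 GripTite cells with ER-alpha and UAS-driven beta-lactamase reporter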).
For assay [13] the target is unchanged. The experiment in a line: qHTS assay to identify small molecule agonists of the estrogen receptor alpha (ER-alpha) signaling pathway using the BG1 cell line (AID 743079). Note: nearly all actives have a fitted effect of over 20% in size. Note: potency is the fitted concentration of half-maximal effect.
The nature of assay [14]: qHTS assay to identify small molecule antagonists of the estrogen receptor alpha (ER-alpha) signaling pathway using the BG1 cell line (AID 743080; calls by dose curve;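 note: BG1 cells stimulated with 17beta-estradiol alongside compound; nearly all actives have a fitted effect of over 25% in size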). Conditions: BG1Luc4E2 ERE-luciferase antagonist mode, luminescence; activity change, negative = inhibition: at 70.3 µM (top of the series). The procedure, abridged: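 BG1-Luc-4E2 cells (endogenous full-length ER-alpha, 4xERE luciferase) hormone-starved 5 days in charcoal-stripped FBS, plated 4,000/well for 24 h, then compound plus 17beta-estradiol for 21.5 h at 37 C; ONE-Glo luminescence read.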

A short description of assay [15]: qHTS assay to identify small molecule antagonists of the estrogen receptor alpha (ER-alpha) signaling pathway using the BG1 cell line - cell viability counter screen (AID 743081).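 Note: compound given together with 17beta-estradiol as the ER stimulus; nearly all actives have a fitted effect of over 45% in size.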
The next assay addresses Aromatase (Homo sapiens) (UniProt P11511). Description: qHTS assay to identify aromatase inhibitors (AID 743083). Note: nearly all actives have a fitted effect of over 55% in size. Note: potency is the fitted concentration of half-maximal effect.
Assay [16] addresses Androgen receptor (Homo sapiens) (UniProt P10275). Description: qHTS assay to identify small molecule antagonists of the androgen receptor (AR) signaling pathway (AID 743035; active = well fitted inhibition curve with a large enough effect in the signal ratio in the repeat runs, not every such curve was filed as active; the % refers to the signal ratio; note: potency is the fitted concentration of half-maximal effect). An outline of the steps: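 Quantitative HTS of the Tox21 10K library used HEK293 AR-UAS-bla cells stimulated with R1881 alongside compound for 16 h at 37C, followed by beta-lactamase FRET detection (LiveBLAzer B/G, 2 h, RT).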

For assay [17] the target is unchanged. The experiment in a line: qHTS assay to identify small molecule agonists of the androgen receptor (AR) signaling pathway (AID 743036; active = well fitted activation curve with a large enough effect in the signal ratio in the repeat runs, with a control signal flat, not every such curve was filed as active; the % refers to the signal ratio). An outline of the steps:
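Following a 4 h settling period, AR-UAS-bla HEK293 cells were dosed with compounds for 16 h at 37C. A 2 h room-temperature incubation with LiveBLAzer B/G FRET substrate preceded the fluorescence measurement.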

Assay [18] has the same target. Description: qHTS assay to identify small molecule agonists of the androgen receptor (AR) signaling pathway using the MDA cell line (AID 743040; note: nearly all actives have a fitted effect of over 20% in size). An outline of the steps:
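Cell-based luciferase reporter: MDA-kb2, MMTV promoter (AR + GR response elements). 16 h compound exposure at 37C; ONE-Glo, 30 min RT, luminescence.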

Assay [19] has the same target. Description: qHTS assay to identify small molecule antagonists of the androgen receptor (AR) signaling pathway using the MDA cell line (AID 743042; note: nearly all actives have a fitted effect of over 55% in size). An outline of the steps:
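MDA-kb2 cells (human breast carcinoma, stably carrying an MMTV-luciferase reporter responsive to AR and GR) were plated at 3,000 cells/well and preincubated 5 hr at 37C, then given compound plus R1881 agonist for 16 h. ONE-Glo luminescence was read.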

Each structure is given as a SMILES string. “And” between values parts separate entries of the source, which are not always exact repeats. Equal entries are not always repeated. Results filed as inconclusive are left out. More than one record can exist for a structure, and the calls need not agree. The source made the active and inactive calls. Unless noted, calls come from the whole dose curve; as a rule, active = well fitted curve in the direction sought with a large enough effect in the repeat runs; inconclusive = weak or mixed curves; inactive = no such curve, though single readings can be large; an effect the other way counts as inactive or inconclusive.

Androgen receptor (Homo sapiens), sequence (P10275 whole entry, looked up): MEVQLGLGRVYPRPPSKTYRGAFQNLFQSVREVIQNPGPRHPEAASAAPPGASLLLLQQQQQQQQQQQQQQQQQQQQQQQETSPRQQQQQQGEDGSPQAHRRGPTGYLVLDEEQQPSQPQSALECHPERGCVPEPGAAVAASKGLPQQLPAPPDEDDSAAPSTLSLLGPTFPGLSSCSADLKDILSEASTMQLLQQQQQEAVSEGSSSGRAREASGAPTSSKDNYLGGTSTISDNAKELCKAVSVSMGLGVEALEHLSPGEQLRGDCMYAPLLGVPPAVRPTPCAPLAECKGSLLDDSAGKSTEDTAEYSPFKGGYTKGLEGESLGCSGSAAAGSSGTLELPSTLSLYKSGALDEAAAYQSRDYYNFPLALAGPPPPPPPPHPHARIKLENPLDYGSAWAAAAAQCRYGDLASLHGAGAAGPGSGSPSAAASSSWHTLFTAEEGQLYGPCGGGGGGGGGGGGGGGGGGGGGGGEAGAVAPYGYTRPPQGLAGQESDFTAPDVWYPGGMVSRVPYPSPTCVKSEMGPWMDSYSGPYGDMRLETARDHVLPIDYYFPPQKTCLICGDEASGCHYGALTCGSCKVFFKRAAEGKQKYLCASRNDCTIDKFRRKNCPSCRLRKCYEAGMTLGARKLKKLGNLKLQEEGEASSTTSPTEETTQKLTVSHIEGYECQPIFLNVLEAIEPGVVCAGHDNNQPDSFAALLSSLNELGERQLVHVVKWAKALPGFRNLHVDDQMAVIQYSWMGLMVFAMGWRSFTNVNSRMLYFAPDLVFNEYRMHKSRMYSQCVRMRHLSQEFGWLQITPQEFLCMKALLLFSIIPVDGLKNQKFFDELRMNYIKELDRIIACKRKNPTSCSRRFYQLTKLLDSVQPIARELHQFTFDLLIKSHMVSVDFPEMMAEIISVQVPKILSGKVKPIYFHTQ
Estrogen receptor (Homo sapiens), sequence (P03372 whole entry, looked up): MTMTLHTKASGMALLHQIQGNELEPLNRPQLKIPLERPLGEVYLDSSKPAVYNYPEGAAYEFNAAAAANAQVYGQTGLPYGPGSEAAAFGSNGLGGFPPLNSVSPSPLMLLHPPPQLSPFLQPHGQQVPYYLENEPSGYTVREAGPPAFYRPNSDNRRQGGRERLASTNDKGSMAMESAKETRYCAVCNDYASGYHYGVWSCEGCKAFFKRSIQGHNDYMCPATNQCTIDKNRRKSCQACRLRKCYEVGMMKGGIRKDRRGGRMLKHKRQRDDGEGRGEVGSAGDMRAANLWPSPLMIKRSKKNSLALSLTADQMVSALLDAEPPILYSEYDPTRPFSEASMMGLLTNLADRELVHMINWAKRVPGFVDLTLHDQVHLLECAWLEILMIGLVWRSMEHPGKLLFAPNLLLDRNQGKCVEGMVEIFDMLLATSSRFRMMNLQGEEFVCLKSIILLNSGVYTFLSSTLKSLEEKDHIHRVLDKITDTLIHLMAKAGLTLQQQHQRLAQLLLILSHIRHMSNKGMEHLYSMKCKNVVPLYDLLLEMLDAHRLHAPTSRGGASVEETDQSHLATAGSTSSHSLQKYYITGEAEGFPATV
Aromatase (Homo sapiens), sequence (P11511 whole entry, looked up): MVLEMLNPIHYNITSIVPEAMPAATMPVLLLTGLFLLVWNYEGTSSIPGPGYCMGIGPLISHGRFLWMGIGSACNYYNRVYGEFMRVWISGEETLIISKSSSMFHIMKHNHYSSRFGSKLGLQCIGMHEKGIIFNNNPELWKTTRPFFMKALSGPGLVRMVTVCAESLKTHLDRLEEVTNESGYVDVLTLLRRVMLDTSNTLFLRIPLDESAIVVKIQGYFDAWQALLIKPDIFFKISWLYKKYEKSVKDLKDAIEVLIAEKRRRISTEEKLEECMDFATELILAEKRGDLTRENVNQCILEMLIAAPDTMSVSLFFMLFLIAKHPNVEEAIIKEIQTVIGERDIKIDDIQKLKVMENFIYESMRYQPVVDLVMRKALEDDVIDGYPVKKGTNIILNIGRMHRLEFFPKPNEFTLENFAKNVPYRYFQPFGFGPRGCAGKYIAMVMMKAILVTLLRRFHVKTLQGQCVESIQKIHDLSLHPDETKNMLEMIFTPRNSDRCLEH

Take `CCCc1cc(=O)[nH]c(=S)[nH]1`: the Potency entry in assay [1], in [2], in assay [5], in assay [6], in [7] and in assay [8] was “inactive” throughout. Also, the Potency entry in [9], in assay [10], in [11], in [12], in [14] and in assay [15] was “inactive” each time. For the same compound, in the assay with Aromatase (Homo sapiens), the Potency entry was “inactive”. The Potency entry was “inactive and 61.1 µM (active)” in [3]; “inactive and 54.5 µM (active)” in assay [4]; 26.6 µM (active) and inactive in assay [13].

For `CCCCCCc1ccc(O)cc1O`, the Potency entry in assay [1], in assay [5], in [6], in assay [19], in assay [9] and in assay [11] was “inactive” each time. The Potency entry in assay [15] was “inactive”. For the same compound, the Potency in assay [2] was 48.6 µM (active); in [3], 54.6 µM (active) and 38.6 µM (active); in [4], 21.7 µM (active); in assay [16] it was “inactive and 43.8 µM (active) and 43.6 µM (active)”; in assay [7], 54.6 µM (active) and 54.5 µM (active); in assay [8], 61.3 µM (active). Moreover, the Potency entry with Aromatase (Homo sapiens) is “inactive and 61.1 µM (active)”. For the same compound, the call in assay [17] and in assay [18] was inactive.

On to `CCOc1ccc(NC(C)=O)cc1`, for which the Potency result in assay [1], in assay [2], in assay [3], in assay [4], in [5] and in [16] was “inactive” throughout. Moreover, the Potency result in assay [6], in [19], in assay [7], in [8], in [9] and in assay [10] was “inactive” throughout. For the same compound, the Potency result (in assay [11]; in assay [12]; in assay [13]; in assay [14]; in [15]; in the assay with Aromatase (Homo sapiens)) was “inactive” throughout. Also, the call in assay [17] and in assay [18] was inactive.

Regarding `COc1ccc2c(c1)c(CC(=O)O)c(C)n2C(=O)c1ccc(Cl)cc1`, the Potency result in assay [1], in assay [2], in assay [3], in assay [4], in [5] and in assay [6] was “inactive” in each case. In addition, the Potency entry in [19], in [7], in assay [8], in [9], in [10] and in assay [11] was “inactive” throughout. In addition, the Potency result (in [12]; in assay [13]; in [14]; in assay [15]; with Aromatase (Homo sapiens)) was “inactive” each time. Besides, the compound was called inactive in assay [18].

`C=C(C)C(=O)OCC(C)O` (stereo not given): the Potency entry in assay [1], in [2], in assay [3], in assay [4], in assay [5] and in [6] was “inactive” each time. Also, the Potency entry in [7], in assay [8], in [9], in assay [10], in assay [11] and in [12] was “inactive” each time. Also, the Potency result (in assay [13]; in assay [14]; in assay [15]; with Aromatase (Homo sapiens)) was “inactive” in each case.

For `CCCCCCCC(=O)OCC(COC(=O)CCCCCCC)OC(=O)CCCCCCC`, the Potency result in [1], in assay [2], in assay [3], in [4], in assay [5] and in assay [6] was “inactive” each time. Further, the Potency entry in assay [7], in assay [8], in assay [9], in [10], in assay [11] and in assay [12] was “inactive” each time. Besides, the Potency entry (in assay [13]; in assay [14]; in [15]; with Aromatase (Homo sapiens)) was “inactive” in each case.

For `CN(N=O)C(=O)N[C@@H]1[C@@H](O)[C@H](O)[C@@H](CO)O[C@@H]1O`, the Potency result in assay [1], in assay [2], in assay [3], in assay [4], in [5] and in assay [6] was “inactive” throughout. In addition, the Potency entry in assay [7], in assay [8], in assay [9], in [10], in assay [11] and in assay [12] was “inactive” each time. The Potency result (in [13]; in assay [14]; in [15]; with Aromatase (Homo sapiens)) was “inactive” in each case.

With `CC12CCC(CC1)C(C)(C)O2`, the Potency entry in assay [1], in assay [2], in assay [3], in assay [4], in assay [5] and in [6] was “inactive” each time. For the same compound, the Potency entry in [7], in assay [8], in [9], in assay [10], in assay [11] and in [12] was “inactive” in each case. In addition, the Potency entry (in [13]; in assay [14]; in [15]; with Aromatase (Homo sapiens)) was “inactive” throughout.

Consider `CCCCC1(COC(=O)CCC(=O)O)C(=O)N(c2ccccc2)N(c2ccccc2)C1=O`, for which the Potency result in assay [1], in assay [2], in assay [3], in assay [4], in assay [5] and in [16] was “inactive” in each case. Moreover, the Potency entry in assay [6], in [19], in [7], in assay [8], in [9] and in [10] was “inactive” each time. Besides, the Potency entry (in assay [11]; in [12]; in assay [13]; in [14]; in [15]; with Aromatase (Homo sapiens)) was “inactive” each time. Further, the compound was classed as inactive in assay [17] and in assay [18].

As for `CN(C)C(=O)Nc1ccc(Cl)c(Cl)c1`, the Potency entry in [1], in assay [2], in assay [4], in assay [5], in assay [16] and in assay [6] was “inactive” in each case. Further, the Potency result in assay [19], in assay [7], in assay [8], in assay [9], in assay [10] and in assay [11] was “inactive” each time. The Potency entry (in assay [12]; in [13]; in assay [14]; in assay [15]; in the assay with Aromatase (Homo sapiens)) was “inactive” throughout. Besides, the Potency result in [3] is “inactive and 54.5 µM (active)”. Besides, the compound was called inactive in assay [17] and in assay [18].

For the compound `NC(CO)(CO)CO`, the Potency entry in assay [1], in [2], in assay [3], in assay [4], in [5] and in assay [6] was “inactive” throughout. The Potency result in assay [7], in assay [8], in assay [10], in assay [11], in assay [12] and in assay [13] was “inactive” in each case. In addition, the Potency result (in [14]; in assay [15]; with Aromatase (Homo sapiens)) was “inactive” throughout. Besides, in assay [9], the Potency result is “inactive and 9.69 µM (active)”.
